PubChem BioAssay (NCI)
Compounds without any hit were thinned out: in the full panel of roughly 83,000, 20% have a hit.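 Plates (96-well) were seeded with cells, treated with compound at one concentration, and incubated for 48 hours before percent growth was determined.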 Calls of active or inactive are those of the source. Rule for the calls: active = growth percent below 10; inactive = the rest.

The compounds below were run on NCI-H23 lung (assay: NCI-60 one-dose screen, 48 h (100 = growth as untreated, 0 = no growth, -100 = all killed)). Conditions: 10 µM unless noted.
For `CN(C)c1nc(NCCNS(=O)(=O)c2ccc(C3=Nc4c(N)nc(N)nc4NC(c4ccc(C(F)(F)F)cc4)C3)cc2)nc(Nc2ccc(F)cc2)n1` (stereo not drawn), the growth was 31.5% (inactive).
`COc1ccc(-c2nc3cc(C)ccc3n2CC(=O)N=Nc2c(O)[nH]c3ccccc23)cc1` was tested, and the growth was -10.8% (active).
With `NS(=O)(=O)c1ccc(CCNC(=O)CSc2ccc(-c3ccc(Br)cc3)nn2)cc1` the growth was 47.2% (inactive).
With `O=C(COc1ccc2c(c1)CCCC(=O)N2)NCc1ccccc1` the growth was 94.5% (inactive).
In the case of `CC1=C(C#N)C2=NNCC(c3ccccc3)=NN2C(c2ccccc2)=C1`, the growth is reported as 105% (inactive).
With `CC1CCCCN1CCCNC(=O)N/C(N)=N/c1nc2ccccc2s1` (stereo not drawn) the growth was 58.8% (inactive).
In the case of `Cc1nc(Nc2ccccn2)sc1C(=O)CC(SCC(=O)Nc1ccc(Cl)cc1)c1ccccc1F` (stereo not drawn), the growth is reported as -0.749% (active).
`CCCSc1nc(Nc2ccc(S(N)(=O)=O)cc2)c(C#N)c(-c2cc(OC)c(OC)c(OC)c2)n1` was tested, and the growth was 43.4% (inactive).
In the case of `Clc1cccc(N/N=C/c2c[nH]c3ccc(Br)cc23)n1`, the growth is reported as 39.8% (inactive).
In the case of `Cc1ccc(S(=O)(=O)c2nc(S(=O)(=O)c3ccc(C)cc3)c(N3CCN(C)CC3)s2)cc1`, the growth is reported as 56% (inactive).
`COc1c(F)ccc(C(=O)Nc2ccc3nc(NC(=O)C4CCCN(S(=O)(=O)c5ccc(C(F)(F)F)cc5)C4)sc3c2)c1F` (stereo not drawn) was tested, and the growth was 94.4% (inactive).
In the case of `COc1ccc(-c2ccnc(SCc3cc4ccccc4[nH]c3=O)n2)cc1`, the growth is reported as 76.1% (inactive).
In the case of `Cc1ccc(C2=NN(c3nc(-c4cc5ccccc5oc4=O)cs3)C(c3ccc(C)cc3)C2)cc1` (stereo not drawn), the growth is reported as 95.6% (inactive).
